High-throughput results: PubChem BioAssay, Broad Institute
Shown is part of a subset that was picked to be rich in hits.
Tg IFNy HTS – inhibitors of Toxoplasma gondii growth with IFN-gamma. Toxoplasma gondii growth in IFN-gamma-treated host cells; stronger effect = lower value. activity change, negative = inhibition, % (test concentration not listed). 3.8% of 69,000 active; in the data active means activity change below about -70%, passing the limit was not always enough;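 further: host cells are HeLa cells infected with Toxoplasma gondii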
A number is an active result; ! = a repeat was not active.

`O=C(O)CCSc1nc2ccccc2s1` gave Tg IFNy HTS inactive.
`COc1ccc(CNC(=O)c2nnn(Cc3nc(-c4ccc(C)cc4)oc3C)c2C)c(OC)c1` gave Tg IFNy HTS -99.
Screening CN(C)c1nc(-c2ccccc2)nc(Nc2ccc(Cl)cc2Cl)c1C#N returned Tg IFNy HTS inactive.
COc1ccc(-c2nnc(-c3nc(NCc4ccc(OC)cc4OC)c4ccccc4n3)o2)cc1 was read as Tg IFNy HTS inactive.
CC(=O)O[C@H]1C[C@@H](O)C(C)(C)C2C[C@@H](OC(C)=O)[C@]3(C)C(CC[C@@]4(C)[C@H](c5ccoc5)OC(=O)C5OC543)[C@]21C (some centres undefined) was read as Tg IFNy HTS inactive.
For COc1ccc(C(=O)Nc2ccc(-c3nc(-c4ccccc4)co3)cc2)cc1 the results were Tg IFNy HTS inactive.
For Cc1cccc(-c2nc(CCNC(=O)CCCc3ccccc3)cs2)c1 the results were Tg IFNy HTS inactive.
Fc1ccc(CNc2nc(-c3nnc(-c4ccccc4)o3)nc3ccccc23)cc1 was read as Tg IFNy HTS inactive.
Screening O=C(Cc1ccc(F)cc1)N1CCC2(CC1)COCCN(c1ncccn1)C2 returned Tg IFNy HTS inactive.
FC(F)(F)C(Sc1ccccc1)=C(Sc1ccccc1)Sc1ccccc1 was read as Tg IFNy HTS -80.
For CCCN1C(=O)CCc2cc(NC(=O)c3ccc(C)cc3)ccc21 the results were Tg IFNy HTS inactive.
Screening COc1cccc(C2CCCCN2S(=O)(=O)c2c(C)noc2C)c1 (centres undefined) returned Tg IFNy HTS inactive.
Screening C(=N\NC1=NCCN1)/c1c2ccccc2c(/C=N/NC2=NCCN2)c2ccccc12 returned Tg IFNy HTS -75.0.
For C[C@H](CO)N1C[C@H](C)[C@@H](CN(C)C(=O)Nc2cccc(C(F)(F)F)c2)OCc2ccccc2-c2ccccc2C1=O the results were Tg IFNy HTS inactive.
`Cn1cc(CNCC2CCN(c3ncc(C(=O)NO)cn3)CC2)c2ccccc21` gave Tg IFNy HTS -79.
`O=C1C2C3C=CC(C3)C2C(=O)N1CCN1C(=O)C2C3C=CC(C3)C2C1=O` (centres undefined) gave Tg IFNy HTS inactive.
CCCS(=O)(=O)N1CC2CCC1C2Oc1ccccn1 (centres undefined) was read as Tg IFNy HTS inactive.
CCc1ccc(CNC(=O)c2nc(Nc3cccc(C)c3)c3ccccc3n2)cc1 was read as Tg IFNy HTS -98.5.
Screening Cc1cccc(-c2nc(Cn3nnc(C(=O)NCc4ccc(C(C)C)cc4)c3C)c(C)o2)c1 returned Tg IFNy HTS -89.
For CCCCSc1ncc(C2CC(=O)Nc3snc(C)c32)cn1 (centres undefined) the results were Tg IFNy HTS inactive.
CN(C)C1CCN(C(=O)c2cc(-c3ccn(CC4CC4)n3)n3ccccc23)CC1 was read as Tg IFNy HTS inactive.
`CN(C)CC1(O)CCN(C(=O)c2ccc(-n3cnnc3)cc2Cl)C1` (centres undefined) gave Tg IFNy HTS inactive.
Screening CCOc1ccc(C(=O)C(C)=O)c(OCC)c1 returned Tg IFNy HTS inactive.
Screening CC(C)CN1CC2CN(S(=O)(=O)c3ccccc3)CC2C1 (centres undefined) returned Tg IFNy HTS inactive.
For COCC(=O)N1CCc2c([nH]c3ccccc23)C1c1ccc(C)cc1 (centres undefined) the results were Tg IFNy HTS inactive.
`COC(=O)c1ccc(Cl)cc1NC(=O)c1c(-c2c(F)cccc2Cl)noc1C` gave Tg IFNy HTS inactive.
For NC(=O)N/N=C/c1ccc([N+](=O)[O-])o1 the results were Tg IFNy HTS -73!.
For CN(CCNC(=O)CSCc1ccccc1Cl)S(C)(=O)=O the results were Tg IFNy HTS inactive.
Screening CCNC(=O)N1CCC(NC(=O)C2(c3cccs3)CC2(C)C)CC1 (centres undefined) returned Tg IFNy HTS inactive.
For CN(C)c1ccc(NC(=O)CC2Nc3ccccc3NC2=O)cc1 (centres undefined) the results were Tg IFNy HTS inactive.
Screening COC(=O)c1cc(OC)c(OC)cc1NC(=O)Nc1ccc(OC)cc1OC returned Tg IFNy HTS inactive.
For O=C(C1c2ccccc2-c2ccccc21)N1CCC(n2c(=O)oc3ccc(Cl)cc32)CC1 the results were Tg IFNy HTS inactive.
`c1cnc(N2CC[C@@H]3[C@@H]2CCN3c2nncs2)nc1` gave Tg IFNy HTS inactive.
`CCn1c(-c2cc(NC(=O)c3cccnc3)n[nH]2)cc2c(OC)cccc21` gave Tg IFNy HTS inactive.
`CN(C)C(=O)N1CC2CCC(C1)C2C(=O)Nc1cccc(F)c1` (centres undefined) gave Tg IFNy HTS inactive.
`O=C(Nc1cccc(-c2cc3ccccc3oc2=O)c1)c1ccc(Br)o1` gave Tg IFNy HTS inactive.
Screening CCc1cnc(C)nc1-c1ccc(-c2ccn[nH]2)cc1 returned Tg IFNy HTS inactive.
Screening O=C(O)CCN(CCC(=O)O)c1nncs1 returned Tg IFNy HTS inactive.
For CCNC(=O)c1nc(Nc2ccc(C)cc2)c2ccccc2n1 the results were Tg IFNy HTS inactive.
Cc1cc(C2CCCCC2)n(O)c(=O)c1 was read as Tg IFNy HTS -82.2!.
`CO[C@@]12[C@@H]3NC3CN1C1=C(C(=O)C(N)=C(C)C1=O)[C@@H]2COC(N)=O` (some centres undefined) gave Tg IFNy HTS -80.
